# Screening data (PubChem BioAssay)
# HT1080-NT tox: qHTS for induction of synthetic lethality in tumor cells producing 2HG: qHTS for the HT-1080-NT fibrosarcoma cell line | HT-1080-NT fibrosarcoma viability, CellTiter-Glo ATP luminescence, 48 h | Potency, µM (doses to about 46.1 µM), actives largely listed as cytotoxic | hit rate 1.6% among 360,000 | AID 686970, 2013;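 also: NT is the 2HG producing partner of a matched IDH1 knockdown line; nearly all actives have a fitted effect of over 55% in size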
#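 Read-out is CellTiter-Glo luminescence after 10 minutes at room temperature, following 48 hours' compound treatment of HT-1080-NT cells (750 cells/well, RPMI, 5% FBS, 37 degrees C).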
# DT40 TDP1 no CPT: qHTS for Inhibitors of human tyrosyl-DNA phosphodiesterase 1 (TDP1): qHTS in cells in absence of CPT; DT40 Tdp1-/- hTDP1 cells, no CPT, ATP luminescence, 48 h; Potency, µM (doses to about 46.2 µM), usual class: inhibitors; hit rate 15% among 420,000; AID 686978, 2013; also: nearly all actives have a fitted effect of over 55% in size
#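 Chicken DT40 Tdp1-/- cells stably complemented with human TDP1 were seeded at 400 cells/well with DMSO in place of 20 nM camptothecin. After compound pinning, cells grew at least 48 hr at 37 °C; viability read by CellTiter-Glo luminescence.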
# HepG2 viability: qHTS for Inhibitors of TGF-b: Cytotox Counterscreen. HepG2 CAGA-GFP viability, ATP luminescence, 18 h. Potency, µM (highest dose often 46.1 µM), hits mostly cytotoxic. hit rate 0.76% among 410,000
#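 CellTiter-Glo luminescence gave cytotoxicity after 18 hours at 37 degrees C. The cells were HepG2 CAGA-GFP in 1% FBS DMEM, stimulated with 500 pg/mL TGF-beta after compound addition. %Activity was normalised to no-cell wells (complete cell-killing) and DMSO (no toxicity), and curves were fitted and classified.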
# HT1080 IDH1KD tx: qHTS for induction of synthetic lethality in tumor cells producing 2HG: qHTS for the HT-1080-IDH1KD cell line; Potency, µM (series often up to 46.1 µM), hits mostly cytotoxic; HT-1080 IDH1 knockdown viability, ATP luminescence, 48 h; hit rate 2% among 360,000; AID 686971, 2013
#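 Cytotoxicity counter-line: IDH1KD HT-1080, 48 h, CellTiter-Glo. Curves classed by r2, magnitude and activity.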
# TGFb SMAD3 inh: qHTS for Inhibitors of TGF-b | HepG2 CAGA-GFP TGF-b/SMAD3 reporter, GFP fluorescence, 18 h; TGF-beta stimulated, 500 pg/mL final | Potency, µM (titrated, usually from 46.1 µM), actives largely listed as inhibitors | hit rate 1.2% among 410,000; also: nearly all actives have a fitted effect of over 65% in size
#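 Read-out: total well GFP (ex488/em500-530) summed from mean per-cell fluorescence. Cells: HEPG2 CAGA-GFP, 1% FBS DMEM, 18 h at 37 degrees C with 500 pg/mL final TGF-beta. Unstimulated wells served as the full-inhibition control; stimulated DMSO wells = 0%.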
# TDP1 cell CPT: qHTS for Inhibitors of human tyrosyl-DNA phosphodiesterase 1 (TDP1): qHTS in cells in presence of CPT | chicken DT40 Tdp1-/-;hTDP1 cells + 20 nM CPT, ATP luminescence, 48 h | Potency, µM (highest dose often 46.2 µM), hits mostly inhibitors | hit rate 12% among 420,000 | AID 686979, 2013; also: nearly all actives have a fitted effect of over 55% in size
#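 Chicken DT40 Tdp1-/- cells stably complemented with human TDP1 were seeded at 400 cells/well in medium containing 20 nM camptothecin, exposed to pin-transferred compounds, and grown at 37 °C for at least 48 hr. Viability was read as ATP luminescence.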
# Numbers stand for hits; - = inactive; ? = inconclusive; . = no result shown; ! = a repeat was not active; [ ] = remark or other dose. Sampled rows, rich in hits. Any-hit rate of the full collection: about 17%. Calls follow the shape of the dose curve; as a rule, active = well fitted curve in the direction sought with a large enough effect; inconclusive = small, poorly fitted or top-dose-only effect, or another doubt; inactive = no such curve, though single readings can be large; an effect the other way counts as inactive or inconclusive.
SMILES,HT1080-NT tox,DT40 TDP1 no CPT,HepG2 viability,HT1080 IDH1KD tx,TGFb SMAD3 inh,TDP1 cell CPT
Cn1c(=O)oc2cc(S(=O)(=O)NCCC(=O)NCCc3ccc(Cl)cc3)ccc21,?,-,-,-,?,?
C[C@H]1COC2=C1C(=O)C(=O)c1c2ccc2c1CCCC2(C)C,?,5.17µM,10µM,-,4.47µM,5.17µM
O=C1CC=C2C3CC4N(CCC45c4cc(O)c(O)cc4N1C25)CC3=CCBr (configuration not stated),-,?,-,-,-,?
CCOP(=O)(c1ccccc1)c1nc(-c2ccc(F)cc2)oc1N1CCCCC1 (configuration not stated),?,20.6µM,-,?,-,13µM
COC1=C[C@@H]2C3=C([C@@H]2C1=O)[C@@H](NC(C)=O)CCc1cc(OC)c(OC)c(OC)c13,-,-,-,-,-,-
CC(=O)C1CCC2C3CCC4CC(O)CCC4(C)C3CC(O)C12C (configuration not stated),.,-,.,.,.,-
CSCCC(c1nnnn1-c1c(C)cccc1C)N1CCC2(CC1)C(=O)NCN2c1ccccc1 (configuration not stated),?,?,-,?,11µM,23µM
O=C1NC(=O)C(=Cc2coc3ccc(O)cc3c2=O)C(=O)N1,-,20.6µM,-,-,-,16.4µM
CCN(CC)C(=O)c1ccc(NC(=O)COc2ccccc2F)cc1,-,-,-,-,-,-
CN1C2CCC1CC(OC(=O)c1cc(Cl)cc(Cl)c1)C2 (configuration not stated),?,?,-,?,-,15µM
CC(=O)N1CCN(c2ccc(OC[C@@H]3CO[C@@](Cn4ccnc4)(c4ccc(Cl)cc4Cl)O3)cc2)CC1,.,16µM,-,.,?,16µM
COc1ccc(C2=CC(c3ccc4c(c3)OCO4)c3c(c4ccccc4oc3=O)O2)cc1OC (configuration not stated),?,20.6µM,-,?,?,14.6µM
NC(=Nc1ccccc1)NN=Cc1c[nH]c2ccccc12,?,0.92µM,-,?,?,1µM
O=C(/C=C/c1ccccc1)N1Cc2ccccc2-n2nncc2C1,-,?,-,-,-,-
CCCC(=O)Nc1ccc(N2CCN(CC)CC2)c(Cl)c1,-,?,-,-,-,-
N[C@@H](Cc1ccc(Oc2cc(I)c(O)c(I)c2)c(I)c1)C(=O)O,.,-,.,.,.,-
Oc1ccc2c3c1O[C@H]1c4oc5ccccc5c4C[C@]4(O)[C@H](C2)N(CC2CC2)CC[C@@]314,.,-,.,.,.,-
Cc1ccc(/C=C2\C(=O)NC(=O)N(Cc3ccccc3Cl)C2=O)o1,-,?,-,-,-,?
CN[C@@H](C)Cc1ccccc1,.,-,.,.,.,-
CN(C)CCO,.,-,.,.,.,-
O=C(Nc1ccccc1)N1CCC2(CC1)CCN(C(=O)Oc1ccccc1)CC2,.,?,.,.,.,-
COCCOc1ccc(C(F)(F)F)cc1NC(=O)CN1C(=O)NC2(CCCc3ccccc32)C1=O (configuration not stated),-,26µM,-,-,-,?
Cc1ccccc1NC(=O)NCCN1CC1,-,7.31µM,-,-,-,4.11µM
S=c1[nH]nc(-c2ccn[nH]2)n1-c1ccccc1Cl,-,-,-,-,-,-
CC(=O)N1CCN(c2ccc(OC[C@H]3CO[C@](Cn4ccnc4)(c4ccc(Cl)cc4Cl)O3)cc2)CC1,-,6.3µM,-,-,?,6.3µM!
SMILES,HT1080-NT tox,DT40 TDP1 no CPT,HepG2 viability,HT1080 IDH1KD tx,TGFb SMAD3 inh,TDP1 cell CPT
Cc1ccc(CNCCc2ccccc2F)cc1,-,-,-,-,-,-
C=CCCC1(CC)C(=O)NC(=S)NC1=O,-,-,-,-,-,-
COC(=O)C1=C(c2ccc(OC(F)(F)F)cc2)C[C@@H]2CC[C@H]1N2C(=O)N1CCCCC1,?,2.06µM,-,-,?,2.59µM
O=C(NCCCN1CC1)Nc1cccc2ccccc12,-,7.31µM,-,-,?,1.64µM
CCn1cc(CN2CCCC(C(=O)c3sccc3C)C2)cn1 (configuration not stated),-,?,-,-,-,-
COc1ccc(N2C(=O)NC(=O)C(CCc3ccncc3)(CCc3ccncc3)C2=O)cc1,-,-,-,-,-,-
O=C(c1ccncc1)N1CCC2(CC1)CN(Cc1ccccc1)C2,.,-,.,.,.,-
CCOc1cc2c(cc1OCC)-n1cccc1C(c1ccccc1O)NC2 (configuration not stated),?,?,-,?,-,23µM
COC(=O)c1cc2c(cn1)[nH]c1ccccc12,.,-,.,.,.,-
CCCCCCn1c(O)c(C=NC2CCCCC2N)c(=O)[nH]c1=O (configuration not stated),-,16.4µM,-,-,-,16.4µM
Cn1c(O)c(/C=N/c2ccccn2)c(=O)n(C)c1=O,-,-,-,-[9.24 µM],-,-
Cc1ccc(C)c(NC(=O)Cn2c(=O)oc3cc(S(=O)(=O)NCc4ccccc4)ccc32)c1,.,8.2µM,-,.,?,13µM
CCN1C[C@@]2(C)CC[C@@H](OC)[C@@]34C2C(O)[C@@]2(OCO[C@]25CC(OC)C2C[C@@]3(O)C5C2O)C14 (some centres not stated),.,-,.,.,.,-
C=CCn1c(=O)c(C=Nc2cccnc2Cl)c(O)n(CCCC)c1=O,-,-,-,-,-,-
Cc1ccc(-n2ncc(C(=O)N3CCN(c4ccc(Cl)cc4)CC3)c2C2CCN(C(=O)OC(C)(C)C)CC2)c(C)c1,.,11.6µM,-,.,-,?
O=C(c1ccc(F)cc1)N1CCC(c2nc(-c3ccc(S(=O)(=O)N4CCCC4)cc3)no2)CC1,.,11.6µM,-,.,-,20.6µM
CN1CC[C@@]2(C)c3cc(O)ccc3N(C)C2O1 (some centres not stated),.,.,-,.,-,.
Cc1nc2ccc(Nc3nc4cc(S(=O)(=O)N5CCOCC5)ccc4o3)cc2s1,-,18.4µM,-,-,-,16.4µM
Fc1cccc(-c2ccc3c(c2)CN(c2cccc(Cl)c2)Cc2cnnn2-3)c1,?,?,-,?,?,?
